Screening results from PubChem.
In the library only some 2.9% were active in any assay of this set; here they are far more common.
DAGLB inhibitor: blocks human DAGLB lipase activity. HEK293T DAGLB membrane lysate, EnzChek fluorogenic substrate. 340,000 tested, 0.059% active. inhibition, % at 5.17 µM. Q8NCG7; in the data active means inhibition above about 34%
Myeloid diff MLP: myeloid differentiation induction | ER-HoxA9 myeloid progenitors, lysozyme-GFP differentiation, flow cytometry | calls only at 10 µM | 360,000 tested, 1% active | AID 624256;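 active means normalized GFP-positive differentiation at or above the plate's own cutoff, the solvent-only control mean plus 3 SD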;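 further: cells exposed to compound for four days before flow analysis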
ABHD5 PLIN5 PPI: inhibitors of human ABHD5-perilipin-5 interaction | 360,000 tested, 0.78% active | Q00G26+Q8WTS1 | inhibition, % at 4 µM | Split G. princeps luciferase complementation, luminescence, 4 h | AID 602281;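 active means inhibition above the mean inhibition across every tested compound plus 3 SD, cut at about 22% in these data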
HGIII-sPLA2 inh: Inhibits HGIII-sPLA2 liposome hydrolysis, primary screen; Q9NZ20; QFRET BODIPY PC-A2 liposome hydrolysis, fluorescence; inhibition, % at 12.2 µM; 370,000 tested, 0.56% active; AID 743126;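 active means inhibition above mean plus 3 SD of compounds lying within the high and low control bounds, cut at about 19% in these data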
Target sequence (Q9NZ20 whole entry, looked up): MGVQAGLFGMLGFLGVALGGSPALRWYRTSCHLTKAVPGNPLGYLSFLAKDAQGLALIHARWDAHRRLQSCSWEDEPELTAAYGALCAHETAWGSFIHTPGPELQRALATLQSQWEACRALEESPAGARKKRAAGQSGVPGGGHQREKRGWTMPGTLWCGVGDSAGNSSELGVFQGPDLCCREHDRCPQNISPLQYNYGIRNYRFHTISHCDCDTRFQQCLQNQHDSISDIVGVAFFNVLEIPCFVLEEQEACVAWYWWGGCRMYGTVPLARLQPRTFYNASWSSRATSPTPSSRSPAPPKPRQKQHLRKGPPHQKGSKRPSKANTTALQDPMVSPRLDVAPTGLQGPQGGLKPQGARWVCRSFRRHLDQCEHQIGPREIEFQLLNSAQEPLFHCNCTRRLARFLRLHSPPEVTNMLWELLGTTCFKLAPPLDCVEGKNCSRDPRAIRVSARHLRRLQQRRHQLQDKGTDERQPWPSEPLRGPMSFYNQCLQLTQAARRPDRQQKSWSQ
Rtt109 HAT inh: C. albicans Rtt109 histone acetyltransferase inhibition; Q5AAJ8; 330,000 tested, 0.16% active; AID 540336; inhibition, % at 34.9 µM; purified Rtt109/Vps75, ThioGlo CoA-SH fluorescence, 4 h;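 active means inhibition of at least 50% in every replicate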
H9c2 protect: myocardial damage modulation in H9c2 cells | 360,000 tested, 0.63% active | H9c2 cardiomyocytes, H2O2 injury protection, ATPLite, 2 h | protection from H2O2 cell death, % at 20 µM;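 active means compounds giving at least 50% protection of heart cells from peroxide-induced death in the single-dose screen, raw or plate-pattern-corrected value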
Myeloid diff: myeloid differentiation induction; AID 651706; 2,300 tested, 2% active; calls only; shares compounds with Myeloid diff MLP; ER-HoxA9 myeloid progenitors, GFP/Mac1 double-positive flow;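 active means share of green or green-and-red cells above 9 and 9% in run 1 or 4 and 3% in run 2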
GFP autofluor: flagged as fluorescent in myeloid differentiation counter-screen; shares compounds with Myeloid diff MLP; fluorescence response, % (no concentration beside the values); ER-HoxA9 myeloid progenitors, no estrogen, GFP autofluorescence flow cytometry; vehicle wells 0%, positive control 100%; 2,300 tested, 7.4% active;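 active means over 5% cells positive for green fluorescent reporter, or over 2% positive for both it and APC stain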
sPLA2 confirm: human GIII-sPLA2 inhibition, confirmation | 2,000 tested, 34% active | recombinant hGIII-sPLA2, BODIPY PC-A2 QFRET fluorescence | shares compounds with HGIII-sPLA2 inh | inhibition, % at 12.2 µM;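 active means mean inhibition across triplicates above the hit cutoff set in the earlier primary screen, cut at about 19% in these data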
535nm interf: 535nm fluorescence interference, HGIII-sPLA2 counter-screen | shares compounds with HGIII-sPLA2 inh | BODIPY FL product fluorescence interference, QFRET | inhibition, % at 12.2 µM | 2,000 tested, 8.5% active;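 active means average inhibition above the solvent-only control mean plus 3 SD, cut at about 6% in these data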
Hits are given with their value; 0 = inactive; ? = inconclusive; - = not tested or not shown; + = active, no number; ! = a repeat was not active.

SMILES	DAGLB inhibitor	Myeloid diff MLP	ABHD5 PLIN5 PPI	HGIII-sPLA2 inh	Rtt109 HAT inh	H9c2 protect	Myeloid diff	GFP autofluor	others
CSc1nc(N)c2c(C)c(C)sc2n1	0	0	0	0	0	0	0	0
COc1ccc(CNC(=O)C2CCCN(S(=O)(=O)c3c(C)n[nH]c3C)C2)cc1 (stereo unspecified)	0	0	0	0	67	0	0	0
CC(C)C(=O)Nc1ccc(C(=O)NNC(=S)NC(=O)c2cccs2)cc1	0	0	0	0	0	0	-	-
Cc1cc(=O)oc2cc(OCc3ccc(S(=O)(=O)N4CCOCC4)cc3)ccc12	0	+	0	0	0	0	0	0
CCCCNC(=O)c1onc(CSc2ccc(F)cc2)c1C(=O)O	0	+	0	0	0	0	0	0
COc1ccc(/C=N/NC(=O)c2ccc(COc3cccc4cccnc34)cc2)cc1O	0	0	0	0	0	0	-	-
Cc1ccc(-n2c(C)nc3c(cnn3-c3ccccc3Cl)c2=O)cc1C	0	0	0	0	0	0	-	-
CCCCn1c2c(c(=N)c3c1CCC3)CCC2	0	0	0	0	0	0	0	0
O=C1N/C(=N\N=C\c2cccs2)SC1Cc1ccc(Cl)cc1Cl (stereo unspecified)	0	0	0	0	0	0	-	-
S=C(NCc1ccc2c(c1)OCO2)Nc1ccc(-c2nc3ccccc3[nH]2)cc1	0	0	0	0	0	0	-	-
C=CCN1C=C/C(=C\C=C(C#N)C#N)c2ccccc21	0	+	0	28	0	0	0	0	sPLA2 confirm=48;535nm interf=13
C=CCn1cnc2sc(C(=O)Nc3ccccc3OC)c(C)c2c1=O	0	0	0	0	0	0	-	-
CSc1ncnc2c1ncn2CCCNCCCN1CCCC1=O	0	+	0	0	-	0	0	0
Cc1[nH]nc2c1C1(C(=O)N(Cc3ccc(Cl)cc3)c3ccccc31)C(C#N)=C(N)O2 (stereo unspecified)	0	0	0	0	-	0	0	0
COc1cccc(Oc2nnnn2-c2ccccc2)c1	0	0	0	0	0	0	-	-
CCCNC(=O)N[C@H]1CC[C@@H](CCn2cc(-c3cccc(F)c3)nn2)O[C@@H]1CO	-	+	0	0	-	-	0	0
CCN1C(=O)[C@H]2[C@@H](c3ccc(C(F)(F)F)cc3)N[C@]3(CCCN(CC4CCCCC4)C3=O)[C@H]2C1=O	0	+	0	0	-	0	0	0
Cc1ccc(/C=N/NC(=O)c2cccc(S(=O)(=O)Nc3ccccc3Cl)c2)o1	0	0	0	0	0	0	-	-
COc1ccc(/C=C2\C(=O)NCC(=O)N2Cc2ccccc2)cc1	0	+	0	0	0	0	0	0
O=C(NCCc1c[nH]c2ccccc12)/C(=C\c1cccnc1)NC(=O)c1ccccc1Br	0	+	0	0	0	0	0	0
COC(=O)C[C@@H]1C=C[C@H](NC(=O)Cc2ccccn2)[C@@H](CO)O1	-	0	0	0	-	-	-	-
Cc1cc(Nc2ccc(Cl)cc2)n2nnnc2n1	0	0	0	0	0	0	-	-
NC(=S)N/N=C/c1cc([N+](=O)[O-])ccc1Cl	0	0	0	20	0	0	-	-	sPLA2 confirm=0;535nm interf=0
COc1ccccc1NC(=O)Nc1sccc1-c1nc2ccccc2s1	-	+	0	0	-	0	0	0
COc1ccc2c(c1)C(CC(C)=O)N(c1ccc(-c3cccs3)cc1)C(c1ccsc1)=C2 (stereo unspecified)	-	+	0	0	-	-	0	0
SMILES	DAGLB inhibitor	Myeloid diff MLP	ABHD5 PLIN5 PPI	HGIII-sPLA2 inh	Rtt109 HAT inh	H9c2 protect	Myeloid diff	GFP autofluor	others
O=c1[nH]c2ccccc2n2c(C(F)(F)F)nnc12	0	+	0	20	0	0	0	5.7	sPLA2 confirm=0;535nm interf=0
Cc1nn(Cc2cccc(F)c2)c(C)c1NC(=O)c1ccc(COc2ccccc2Cl)cc1	0	0	0	0	0	0	-	-
C/C(=N/NC(=O)CN(c1ccccc1)S(=O)(=O)c1ccccc1)c1ccccc1O	0	0	0	24	0	0	0	0	sPLA2 confirm=0;535nm interf=0
Cc1cccc(NC(=S)NC(NC(=O)OCc2ccccc2)C(Cl)(Cl)Cl)c1 (stereo unspecified)	0	0	0	0	0	0	0	0
CCCCCCOC(=O)C(C#N)c1nc2ccccc2nc1N1CCN(CC)CC1 (stereo unspecified)	0	+	0	0	0	0	0	0
O=C(N[C@@H]1CCC(=O)N(CC[C@H](Sc2ccccc2)c2ccccc2)CC1)OCc1ccccc1	0	0	0	0	0	0	-	-
O=C(O)CCNC(=O)/C(=C\C=C\c1ccccc1)NC(=O)c1ccccc1	0	0	0	0	0	0	0	0
COc1ccc(C(=O)Nc2cccc(N(C)S(C)(=O)=O)c2)cc1OC	0	0	0	0	0	0	0	0
COc1ccccc1-c1c(NC(=O)C(C)C)n(C)c2ccccc2c1=O	0	0	0	0	0	0	-	-
O=C(CSc1nc(-c2ccccc2Cl)ns1)Nc1ccc2c(c1)OCO2	0	+	0	0	0	0	0	0
COCCn1c(=NC(=O)c2ccc(S(=O)(=O)N3CCCc4ccccc43)cc2)sc2cc(S(C)(=O)=O)ccc21	0	+	0	20	0	0	-	-	sPLA2 confirm=0;535nm interf=0
COc1cc(OC)c(NS(=O)(=O)c2cc(C(=O)NCCCN3CCOCC3)ccc2C)cc1Cl	0	0	0	0	-	0	-	-
O=C1C(NS(=O)(=O)c2cccs2)=C(N2CCOCC2)C(=O)c2ccccc21	0	0	0	0	0	0	-	-
CCN1CCc2c(sc(NC(=O)c3ccc4ccccc4c3)c2C(N)=O)C1	0	?	0	0	0	0	-	-
Cc1ccc(Cc2c[nH]c(=S)s2)cc1	0	+	0	0	0	0	0	0
Cc1[nH]c(N=Nc2ccccc2)nc1N=Nc1ccccc1	0	0	0	25	0	0	-	-	sPLA2 confirm=0;535nm interf=9.0
Cc1cc2nc(C(C)(C)C)cc(N)n2n1	0	0	0	0	0	0	-	-
O=S(=O)(/N=C(/Nc1ccc(F)cc1F)c1ccc(Cl)cc1)c1ccccc1	0	0	0	0	0	0	-	-
CC(=O)Nc1cc(-c2ccsc2)cn2c(-c3ccc(F)cc3)cnc12	-	0	0	0	-	0	-	-
